Our source for the max response values is PubChem BioAssay (NCATS).

Records with an inconclusive call do not appear.

The test is described as follows: qHTS assay for small molecule antagonists of peroxisome proliferator-activated receptor delta signaling (AID 588535).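 Also: cells co-treated with a PPAR-delta agonist as stimulator during compound exposure.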 Conditions: HEK293T PPARd-UAS-bla, beta-lactamase FRET ratio, 18 h; 460 nm channel. Put shortly: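 Reporter: UAS-bla under PPAR-delta response element, HEK293T host. Medium: 2% charcoal/dextran FBS. Dosing: titration, 18 hrs, 37 C. Detection: CCF4, 2 hrs RT, 405 ex/460 and 530 em.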
Consider `CCCC(C)(COC(N)=O)COC(N)=O`, for which the max response was -25.1%. To `Oc1ccc(Cl)cc1` belongs -18.6%; to `O=C1c2ccccc2C(=O)c2ccccc21`, 36.9%.

For the compound `Nc1ccccc1`, the max response amounted to 1.43%.
